Data taken from PubChem BioAssay AID2524 (Sanford-Burnham Center for Chemical Genomics, 2010).
Out of some 330,000 compounds screened, about 540 (0.16%) were called active. The entries come from a sample that favours actives as a whole. A number with no mark means an inactive call.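 Rule for the calls: active = activation factor of the enzyme at least 2-fold when tested at 20 µM; inactive = the rest.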

target: Intestinal-type alkaline phosphatase (Homo sapiens) (UniProt P09923); experiment: enzymatic activation of intestinal alkaline phosphatase – biochemical, luminescence, uHTS, primary screen (AID 2524); settings: purified human IAP, CDP-Star luminescence, 30 min; at 10 µM; stronger effect = higher value; 1 = vehicle-only enzyme, 0 = enzyme-free background
Sequence (P09923 whole entry, looked up): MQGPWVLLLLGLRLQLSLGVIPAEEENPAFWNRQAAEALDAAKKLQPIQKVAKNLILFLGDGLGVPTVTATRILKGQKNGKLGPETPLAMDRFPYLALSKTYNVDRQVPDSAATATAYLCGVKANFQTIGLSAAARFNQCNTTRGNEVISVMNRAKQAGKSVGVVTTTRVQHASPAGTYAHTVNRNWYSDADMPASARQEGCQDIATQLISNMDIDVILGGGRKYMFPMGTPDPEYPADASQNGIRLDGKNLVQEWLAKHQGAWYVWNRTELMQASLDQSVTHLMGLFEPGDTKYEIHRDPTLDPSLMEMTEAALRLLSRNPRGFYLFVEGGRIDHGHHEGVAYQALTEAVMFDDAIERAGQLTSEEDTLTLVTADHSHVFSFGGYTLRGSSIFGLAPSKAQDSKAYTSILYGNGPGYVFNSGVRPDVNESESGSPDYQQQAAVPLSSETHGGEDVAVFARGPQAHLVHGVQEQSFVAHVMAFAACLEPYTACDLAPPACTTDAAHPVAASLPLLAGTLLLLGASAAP

First: CN1C(=O)C2(OCCCO2)c2cc(Cl)ccc21
Second: Cc1ccccc1N1C(=O)C(Oc2ccc(Cl)cc2)C1CNCC1CCCO1 (centres undefined)
The activation factor of the first is lower: 0.939 for the first, 0.957 for the second.

Going from `CC(=O)NCCc1ccc(S(=O)(=O)Nc2ccc(C)c(S(=O)(=O)N3CCOCC3)c2)cc1` to `COc1ccc(C(=O)N(Cc2ccccc2)c2ccc(C)cc2)cc1S(=O)(=O)N1CCOCC1`, the activation factor falls from 0.976 to 0.94.

Compared with `COc1ccc(N(CC(=O)NCCSCc2cccc(Cl)c2)S(C)(=O)=O)cc1`, `COc1ccc(C(=O)NNS(=O)(=O)c2ccc(C)cc2)cc1` is lower in activation factor: 1.4 for the first, 0.935 for the second.

First: Cn1cnnc1SCC(=O)Nc1ccc(N2CCOCC2)cc1
Second: Cn1cnnc1SCC(=O)NNC(=O)COc1ccc(Br)cc1
The activation factor of the first is lower: 1.03 for the first, 1.79 for the second.

Compared with `Cc1cn(C2C=CC(CO)O2)c(=O)[nH]c1=O` (centres undefined), `CCCCCC1CC(COc2ccccc2)OC1=O` (centres undefined) is lower in activation factor: 0.925 for the first, 0.9 for the second.

Going from `Cc1cc2c(cc1C)[n+](C)cn2CC(O)COCC1CC=CCC1` (centres undefined) to `Cc1cc(C)c(C#N)c(SCC(=O)N(CC(C)C)C2CCS(=O)(=O)C2)n1` (centres undefined), the activation factor rises from 0.897 to 0.97.

First: N=c1c2c(-c3ccccc3)c(-c3ccccc3)n(Cc3ccccc3)c2ncn1CCCO
Second: Cn1c(=O)c2c(nc(NCCc3ccccc3)n2Cc2ccccc2)n(C)c1=O
The activation factor of the first is higher: 1.11 for the first, 0.914 for the second.

`O=C(NC(=S)Nc1ccccc1C(=O)O)c1ccc(-c2ccc(Br)cc2)o1` and `Cc1ccc(OCC(=O)Nc2ccccc2C(=O)NC2CC2)cc1` are the same in activation factor: 0.945 for the first, 0.945 for the second.

First: CC(C)(C)NC(=O)C(=O)NCc1ccncc1
Second: CCCCN(CC(=O)NC(C)(C)C)C(=O)C(=O)Nc1ccc2c(c1)OCCO2
The activation factor of the first is higher: 1.09 for the first, 1.04 for the second.

Going from `CC(NCC(=O)Nc1cc(Cl)cc(Cl)c1)c1ccccc1` (centres undefined) to `CCC(C(=O)Nc1ccc2c(c1)OCCO2)c1ccccc1` (centres undefined), the activation factor falls from 1.03 to 0.871.

Compared with `CCC(C(=O)OCC(=O)Nc1ccc(C(=O)Nc2ccc(OC)cc2)cc1)c1ccccc1` (centres undefined), `CCOC(=O)c1ccc(NC(=O)c2nc[nH]c2C(=O)NCc2ccccc2)cc1` is higher in activation factor: 1.08 for the first, 1.59 for the second.

First: O=C(CSc1nnnn1C1CCCC1)Nc1ccc2c(c1)OCCO2
Second: O=C(COc1ccc2c(C(F)(F)F)cc(=O)oc2c1)Nc1ccc2c(c1)OCCO2
The activation factor of the first is lower: 0.96 for the first, 1.02 for the second.

`Cc1cnc(NC(=O)Cn2cnc3c2c(=O)n(C)c(=O)n3C)s1` and `Cc1ccc(NC(=O)CN2C(=O)NC(C)(c3ccc(Cl)cc3)C2=O)c(Br)c1` (centres undefined) are the same in activation factor: 1 for the first, 1 for the second.

First: CCOc1ccc(C(=O)COC(=O)c2ccc(-n3cnnn3)cc2)cc1
Second: COc1ccc(-n2nnc3c(=O)n(CC(=O)N4CCC(Cc5ccccc5)CC4)cnc32)cc1
The activation factor of the first is higher: 1.05 for the first, 1.02 for the second.

First: CC(=O)NC1C(Oc2ccc(C)cc2)OC2COC(c3ccco3)OC2C1O (centres undefined)
Second: CC(=O)NC1C(Oc2ccc(C=O)cc2)OC(COC(C)=O)C(OC(C)=O)C1OC(C)=O (centres undefined)
The activation factor of the first is higher: 1.11 for the first, 1.03 for the second.

First: Oc1ccc(Br)cc1/C=N/Nc1ccccn1
Second: O=[N+]([O-])c1ccc2nc(-c3ccccn3)[nH]c2c1
The activation factor of the first is lower: 1.22 for the first, 1.4 for the second.

Compared with `C=CCOc1cccc(CNn2cn[nH]c2=S)c1`, `FC(F)(F)c1ccc(-n2cn[nH]c2=S)cc1` is higher in activation factor: 0.895 for the first, 1.1 for the second.

First: CNC(=O)CN1C(=O)NC(c2ccccc2)(c2ccccc2)C1=O
Second: COc1cccc(NC(=O)CN(C)C(=O)c2ccccc2CCc2ccccc2)c1
The activation factor of the first is lower: 1.05 for the first, 1.1 for the second.

Going from `CCOc1ccccc1N1C(=O)CC(Sc2nccc(C)n2)C1=O` (centres undefined) to `CCOc1ccc2[nH]c(C(=O)N/N=C/c3cccc(OC)c3OC)cc2c1`, the activation factor falls from 1.29 to 0.924.

Compared with `O=C(NCC(=O)N1CCC2(CC1)NCCc1[nH]cnc12)c1ccc(Br)cc1`, `O=C1COc2ccc(C(=O)CSc3ccc(Br)cc3)cc2N1` is lower in activation factor: 1.11 for the first, 1.06 for the second.

Compared with `O=C(O)CSC(NC(=O)c1cccnc1)(C(F)(F)F)C(F)(F)F`, `O=C(Nc1ccccc1C(F)(F)F)N1CCCC1c1cccnc1` (centres undefined) is lower in activation factor: 0.961 for the first, 0.942 for the second.

Compared with `O=C(Nc1sc2c(c1-c1nc3ccccc3[nH]1)CCCC2)C1CC1`, `Cc1cc(=O)n2nc(N3CCCC(C(=O)NCc4cccc(Cl)c4)C3)sc2n1` (centres undefined) is higher in activation factor: 1.06 for the first, 1.28 for the second.

Compared with `O=C(NCCC1CCCCN1S(=O)(=O)c1ccc(Cl)cc1)C(=O)NCc1ccco1` (centres undefined), `COc1ccccc1N(C)S(=O)(=O)c1ccc(C(=O)N2CCC(C(N)=O)CC2)cc1` is lower in activation factor: 1.03 for the first, 0.887 for the second.

Going from `Cn1c(=O)c2sccc2n(Cc2ccc(Br)cc2)c1=O` to `Cn1cc(S(=O)(=O)N2CCN(c3ccc(F)cc3)CC2)c(=O)n(C)c1=O`, the activation factor rises from 0.619 to 1.04.

Going from `Cc1cccc(NC(=O)CSc2nnc(CCCCCNC(=O)OC(C)(C)C)o2)c1C` to `CCOC(=O)c1sc(NC(=O)CSc2nc(C)cc(C(F)(F)F)n2)c(C#N)c1C`, the activation factor rises from 0.854 to 0.888.

First: O=C(O)CCC(=O)Nc1ccc(OCC2CCCO2)cc1 (centres undefined)
Second: CC(C)c1ccc(NC2CCCN(C(=O)c3ccncc3)C2)cc1 (centres undefined)
The activation factor of the first is lower: 0.853 for the first, 0.926 for the second.

First: Cc1cccc(NC(=O)c2nc[nH]c2C(=O)NCC(=O)OCc2ccccc2)c1
Second: Cc1cc(C)c2c(-n3cccc3)c(NC(=O)OCc3ccccc3)sc2n1
The activation factor of the first is lower: 1.09 for the first, 1.11 for the second.

Going from `Cc1ccc2cc(CCNC(=O)c3c(-c4ccccc4Cl)noc3C)c(=O)[nH]c2c1` to `COc1cc(/C=N/NC(=O)c2cc(-c3ccccc3C)nc3ccccc23)cc(OC)c1O`, the activation factor rises from 0.983 to 0.992.

Compared with `COc1ccc(C(=O)NNC(=O)c2cc(C)[nH]n2)cc1`, `Oc1ccc2nc(Cc3ccccc3)[nH]c2c1` is lower in activation factor: 1.61 for the first, 0.985 for the second.

Compared with `CN(C)C(CNC(=O)c1cccc(C#N)c1)c1ccco1` (centres undefined), `CN(c1ccccc1)S(=O)(=O)c1cccc(NC(=O)Cc2ccc(Cl)cc2)c1` is higher in activation factor: 0.873 for the first, 1.01 for the second.

First: CN(Cc1nc2ccc(F)cc2[nH]1)Cc1nc(CC2CC2)no1
Second: CC(C)=CCN1CCN(Cc2cc3ccccc3[nH]2)CC1CCO (centres undefined)
The activation factor of the first is lower: 0.896 for the first, 1.13 for the second.

Going from `Nc1ncnc2c1ncn2[C@@H]1O[C@H](CNCc2cccn2-c2nccs2)[C@@H](O)[C@H]1O` to `CC(C)N(C(=O)CSc1nc(COc2ccccc2)nc2ccccc12)C(C)C`, the activation factor rises from 0.901 to 0.961.

`O=C(CCCCO)c1ccc(O)c(Cl)c1` and `Cc1ccc(OCCCCN2CCCCC2)c(Br)c1` are the same in activation factor: 1.08 for the first, 1.08 for the second.

Going from `Cc1ccc(S(=O)(=O)N2[C@@H](c3cccc(Cl)c3)C(C(=O)O)=CC[C@H]2c2ccc(Cl)c(Cl)c2)cc1` to `O=S(=O)(c1ccc(F)cc1)N1CC=C(c2ccccc2)CC1`, the activation factor falls from 1.09 to 1.01.

First: COC(C[C@@H](O)[C@H](C)[C@H](O)COCc1ccccc1)OC
Second: CC(CCN1CCN=C1N(C)C)c1ccccc1 (centres undefined)
The activation factor of the first is lower: 0.977 for the first, 0.995 for the second.

Compared with `CC(C)NC(=O)NCCCCCCS(C)=O` (centres undefined), `CC(C)CC(=O)Nc1nnc(S(=O)(=O)N(C)c2ccc(Cl)cc2)s1` is lower in activation factor: 1.08 for the first, 0.968 for the second.

Going from `CC(C)CN(CC(C)C)CC(O)CN(c1ccccc1)S(=O)(=O)c1ccccc1[N+](=O)[O-]` (centres undefined) to `CN=C(Nc1cccc(S(=O)(=O)N2CCOCC2)c1)c1ccccc1`, the activation factor rises from 0.882 to 0.956.

Going from `O=S(=O)(CCc1nc2ccccc2o1)c1ccc(Cl)cc1` to `CN1CCN(Cc2c(C(=O)N3CCc4ccccc4C3)nc3ccc(Cl)cn23)CC1`, the activation factor rises from 0.959 to 1.33.

Going from `CC(C)CC(N=C1NC(C)(C)Cc2ccccc21)C(=O)O` (centres undefined) to `COc1cc(/C=N\NC(=O)C2C(=O)NCC2c2ccccc2)cc(OC)c1O` (centres undefined), the activation factor rises from 0.9 to 0.911.

First: CCOC(=O)C1=NNC2(c3ccc(Cl)cc3)C(=O)N(c3cc(C)cc(C)c3)C(=O)C12 (centres undefined)
Second: COC(=O)Nc1sc2nc(C)cc(C)c2c1-n1cccc1
The activation factor of the first is higher: 1.06 for the first, 0.984 for the second.

`COc1ccc(/C=N/NC(=O)c2ccncc2)cc1CN1CCCc2ccccc21` was tested, and the activation factor was 1.06.

`CCOc1ccc(NC(=O)CSc2nncn2C)cc1` was tested, and the activation factor was 3.82 (active).
`OCCCN1c2ccccc2Nc2nnc(-c3ccccc3)cc21` was tested, and the activation factor was 2.48 (active).
`CCC(C(=O)Nc1ccc(C(C)C)cc1)c1ccccc1` (centres undefined) was tested, and the activation factor was 2.92 (active).
In the case of `Oc1cccc(/C=N/Nc2ccc(Cl)nn2)c1O`, the activation factor is reported as 2.16 (active).
In the case of `c1ccc2[nH]c(-c3nc4ccccc4[nH]3)nc2c1`, the activation factor is reported as 2.1 (active).
For `Cn1c(=O)c2c(nc(N/N=C/c3cccs3)n2Cc2ccc(Br)cc2)n(C)c1=O`, the activation factor was 2.42 (active).
`O=C(Nc1ccon1)c1nc[nH]c1C(=O)NCc1ccccc1` was tested, and the activation factor was 2.43 (active).
For `COc1ccc(C(=O)NNc2cc(C)nc(NNC(=O)c3ccc(OC)cc3)n2)cc1`, the activation factor was 2.25 (active).
With `OC(c1nc2ccc(F)cc2[nH]1)C(O)c1nc2ccc(F)cc2[nH]1` (centres undefined) the activation factor was 3.62 (active).
In the case of `O=C(OCC1O[C@@H](OC(=O)c2cc(O)c(O)c(O)c2)[C@@H](OC(=O)c2cc(O)c(O)c(O)c2)[C@@H](OC(=O)c2cc(O)c(O)c(O)c2)[C@@H]1OC(=O)c1cc(O)c(O)c(O)c1)c1cc(O)c(O)c(O)c1` (some centres undefined), the activation factor is reported as 3.98 (active).
`COc1cccc(/C=N\NC(=O)C2=NNC(=O)C2C)c1O` (centres undefined) was tested, and the activation factor was 2.88 (active).
`COc1cccc(/C=N/NC(=O)c2[nH]nc3c2CCc2ccccc2-3)c1O` was tested, and the activation factor was 2.64 (active).
With `CCCCOC(=O)Nc1sc2nc(C)cc(C)c2c1-n1cccc1` the activation factor was 2.01 (active).
